From PubChem BioAssay AID1159580 (chemical genetic matrix, 2015)
Values joined by “and” are separate entries in the source; they are usually repeats but may differ in a detail not shown here. Identical values can stand only once. Among all 5,500 compounds or so, about 2,000 (36%) were called active. Inconclusive results (about 18%) are left out. No stated cut-off is given here; in the data, active means normalized growth mostly below about 0.91 (no sharp cut-off); inconclusive means no clear call, values can overlap the other calls; inactive means mostly above about 0.92. Some of the results follow.

Test: chemical genetic growth profiling, strain panel (AID 1159580);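 further: tested at 20 µM; growth read once vehicle control cultures reached saturation at 30 °C; 1 = growth at the plate median or of vehicle wells; lower values mean less growth of the strain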
Conditions: S. cerevisiae deletion strains, growth OD

Measured: normalized growth

CN(C)C(=O)Oc1ccc[n+](C)c1
inactive: locus YAL021C, strain ccr4, active compounds read low 1 | locus YAL026C, strain drs2, active compounds read low 1.01 | locus YAL030W, strain snc1, active compounds read low 0.998 | locus YAL040C, strain CLN3, active compounds read low 0.966 | locus YBL061C, strain skt5, active compounds read low 0.999 | locus YBR009C, strain hhf1, active compounds read low 0.996 | locus YBR021W, strain FUR4, active compounds read low 1.02 | locus YBR023C, strain chs3, active compounds read low 1 | locus YBR171W, strain sec66, active compounds read low 1 | locus YBR229C, strain ROT2, active compounds read low 1.02 | locus YBR231C, strain swc5, active compounds read low 1.03 | locus YBR279W, strain paf1, active compounds read low 1 | locus YCL011C, strain gbp2, active compounds read low 0.998 | locus YCL016C, strain dcc1, active compounds read low 1.01 | locus YCL029C, strain bik1, active compounds read low 1.02 | locus YCL061C, strain MRC1 (second series), active compounds read low 0.992 | locus YCL061C, strain MRC1, active compounds read low 1.01 | locus YCL069W, strain vba3, active compounds read low 1 | locus YCR088W, strain abp1, active compounds read low 1 | locus YDL005C, strain med2, active compounds read low 1 | locus YDL035C, strain GPR1, active compounds read low 1.03 | locus YDL040C, strain nat1, active compounds read low 1 | locus YDL074C, strain BRE1, active compounds read low 1 | locus YDL101C, strain DUN1, active compounds read low 1.01 | locus YDL134C, strain PPH21, active compounds read low 1.03 | locus YDL185W, strain tfp1, active compounds read low 1.01 | locus YDL192W, strain arf1, active compounds read low 1.02 | locus YDR001C, strain nth1, active compounds read low 1 | locus YDR069C, strain doa4, active compounds read low 1 | locus YDR101C, strain arx1, active compounds read low 1.02 | locus YDR137W, strain rgp1, active compounds read low 1.03 | locus YDR159W, strain sac3, active compounds read low 1 | locus YDR162C, strain NBP2, active compounds read low 1.02 | locus YDR195W, strain ref2 0.99 | locus YDR297W, strain sur2, active compounds read low 0.999 | locus YDR318W, strain mcm21, active compounds read low 1.02 | locus YDR334W, strain swr1, active compounds read low 1 | locus YDR335W, strain msn5, active compounds read low 0.996 | locus YDR363W, strain ESC2, active compounds read low 0.885 | locus YDR388W, active compounds read low 1.02 | locus YDR392W, strain spt3, active compounds read low 0.996 | locus YDR502C, strain sam2, active compounds read low 1.02 | locus YEL003W, strain gim4, active compounds read low 0.993 | locus YEL037C, strain rad23, active compounds read low 0.991 | locus YEL061C, strain CIN8 (second series), active compounds read low 0.993 | locus YEL061C, strain CIN8, active compounds read low 1.01 | locus YER002W, strain NOP16, active compounds read low 1.01 | locus YER015W, strain faa2, active compounds read low 0.989 | locus YER016W, strain bim1, active compounds read low 1 | locus YER110C, active compounds read low 1.03 | locus YER111C, strain swi4, active compounds read low 1.02 | locus YER155C, strain BEM2 (second series), active compounds read low 0.994 | locus YER155C, strain BEM2, active compounds read low 1.02 | locus YER167W, strain BCK2, active compounds read low 1.02 | locus YFR010W, strain ubp6, active compounds read low 1.01 | locus YGL078C, strain dbp3, active compounds read low 1.01 | locus YGL086W, strain mad1, active compounds read low 1 | locus YGL167C, strain pmr1, active compounds read low 1.01 | locus YGL173C, strain kem1, active compounds read low 1.01 | locus YGL227W, strain vid30, active compounds read low 1.01 | locus YGL240W, strain doc1, active compounds read low 1.01 | locus YGL248W, strain PDE1, active compounds read low 1 | locus YGL253W, strain hxk2, active compounds read low 1 | locus YGR135W, strain pre9, active compounds read low 1.05 | locus YGR229C, strain SMI1, active compounds read low 1.01 | locus YGR252W, strain gcn5, active compounds read low 1.01 | locus YHR013C, strain ard1, active compounds read low 1.01 | locus YHR027C, strain rpn1, active compounds read low 1.01 | locus YHR030C, strain SLT2, active compounds read low 1.02 and 1.01 | locus YHR079C, strain IRE1 (second series), active compounds read low 1.01 | locus YHR079C, strain IRE1, active compounds read low 1 | locus YHR094C, strain hxt1, active compounds read low 1.02 | locus YHR129C, strain ARP1, active compounds read low 1.01 | locus YHR142W, strain chs7, active compounds read low 0.994 | locus YHR200W, strain rpn10, active compounds read low 1.02 | locus YIL066C, strain RNR3, active compounds read low 1.02 | locus YIL073C, strain SPO22, active compounds read low 1.06 | locus YIL125W, strain kgd1, active compounds read low 1.02 | locus YIR030C, strain dcg1, active compounds read low 1.02 | locus YJL092W, strain hpr5, active compounds read low 1.02 | locus YJL095W, strain BCK1 (second series), active compounds read low 1.01 | locus YJL095W, strain BCK1, active compounds read low 0.994 and 1.04 | locus YJL115W, strain asf1, active compounds read low 0.993 | locus YJL129C, strain trk1, active compounds read low 1.01 | locus YJL134W, strain LCB3, active compounds read low 1.01 | locus YJL154C, strain vps35, active compounds read low 0.995 | locus YJL164C, strain tpk1, active compounds read low 1 | locus YJL166W, strain qcr8, active compounds read low 0.996 | locus YJL168C, strain set2, active compounds read low 1.01 | locus YJL187C, strain SWE1 (second series), active compounds read low 1 | locus YJL187C, strain SWE1, active compounds read low 1 | locus YJR043C, strain POL32, active compounds read low 1 | locus YJR066W, strain TOR1, active compounds read low 0.966
